# Rows were chosen to be rich in hits. Some 1.2% of all compounds tested hit in one or more screens of this group.
# DUSP3 inh: inhibitors of human VHR1 phosphatase (DUSP3). actives 0.52% (n = 290,000). inhibition, % at 13.3 µM. recombinant VHR phosphatase, pNPP absorbance. P51452; in the data active means inhibition above about 50%
# Vc quorum ag: induces V. cholerae light production without autoinducers | V. cholerae BH1578 lux reporter, luminescence, 6 h | activation, % at 18.7 µM | actives 0.16% (n = 350,000) | AID 588436; in the data active means activation mostly above about 9.7%, no sharp cut-off
# Mtb BioA inh: blocks M. tuberculosis BioA enzyme activity. purified M. tuberculosis BioA enzyme, plate reader. inhibition, % at 9.99 µM. actives 0.096% (n = 360,000); in the data active means inhibition above about 40%
# Y pestis TopoI: Y. pestis Topo-I inhibition via cleavage products; AID 504884; actives 0.064% (n = 360,000); activity, % at 10 µM; Y. pestis Topo-I cleavage product accumulation, plate reader; in the data active means activity above about 50%, passing the limit was not always enough
# PfHsp40 yeast: rescue of PfHsp40-mediated yeast toxicity | S. cerevisiae expressing PfHsp40, growth rescue, ATP luminescence | growth rescue, % at 12.5 µM | actives 0.68% (n = 340,000) | AID 504582; in the data active means growth rescue above about 28%, passing the limit was not always enough;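 further: yeast W303a lacking pdr1 and pdr3 grown in galactose medium; growth measured after three days at 30 °C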
# TcdB inh: TcdB glycohydrolase inhibition | inhibition, % at 9.99 µM | actives 0.24% (n = 350,000) | P18177 | TcdB glycohydrolase enzymatic assay, plate reader; in the data active means inhibition above about 10%
# An asterisk follows results filed as active; i = inactive; ? = inconclusive; nt = no result given; ! = not confirmed by another sample.
SMILES,DUSP3 inh,Vc quorum ag,Mtb BioA inh,Y pestis TopoI,PfHsp40 yeast,TcdB inh
COc1ccc(C(=O)NC2CCN(S(=O)(=O)c3ccc(F)cc3)CC2)cc1,22,0,0,6,0,0
Cc1cc(C)c(C)c(OCCCOc2cccc3cccnc23)c1,2,0,nt,22,93*,nt
O=C(CNC(=O)c1ccccc1Br)N/N=C/c1ccc(O)cc1,13,0,nt,2,0,13*
O=C(O)C(Cc1c[nH]c2ccccc12)N1C(=O)c2ccccc2C1=O (stereo not drawn),52*!,i,nt,7,0,-1
CC1Oc2ccccc2N(CC(=O)c2ccccc2)C1=O (stereo not drawn),5,0,0,5,1,-3
O=[N+]([O-])c1ccc(S(=O)(=O)c2cccc(C(F)(F)F)c2)nc1,nt,i,1,0,42*,nt
COc1cccc(C(=O)NNC(=O)c2cccnc2)c1,60*,0,-6,-9,0,0
CCN1CCN(CCCNC(=O)c2ccc(/C=C3/Oc4ccccc4N(Cc4cccc(C)c4)C3=O)cc2)CC1,-13,-11,2,-15,-1,nt
CC(=O)Nc1ccc(S(=O)(=O)n2cnc3cc(C)c(C)cc32)cc1,15,0,0,-1,0,nt
Cc1cc(C)cc(OCC(=O)OCC(=O)Nc2cc(S(=O)(=O)N3CCOCC3)ccc2Cl)c1,nt,i,0,26,?,2
C[C@@H]1CN([C@H](C)CO)C(=O)c2cccc(NC(=O)Nc3ccc4c(c3)OCO4)c2O[C@H]1CN(C)C(=O)Nc1ccccc1,nt,nt,9,nt,nt,nt
N#C[C@H]1[C@H](c2ccccc2C2=CCCC2)[C@@H](CO)N1C(=O)NC1CCCCC1,nt,nt,nt,nt,nt,0
Cc1ccc(Nc2c(-c3ccccc3O)nc3cnccn23)cc1,16,0,nt,7,58*,2
O=C(Sc1cccc2cccnc12)c1ccccc1Br,36,0,-2,6,119*,0
CN1C(=O)N(C)c2ccc(Br)c3cccc1c23,-1,i,0,3,2,0
O=c1c2cc(Br)ccc2[nH]c(=S)n1Cc1cccnc1,4,0,0,-2,3,nt
COc1ccccc1-n1c(C)cc(SC)c(C(C)=O)c1=S,52*,0,-1,0,-1,nt
O=C(COc1ccccc1)Nc1ccc2c(c1)C(=O)N(CC1CCCO1)C2=O (stereo not drawn),5,8,0,10,0,2
N#Cc1sc2nc(-c3cccs3)cc(-c3ccccc3)c2c1N,9,i,0,-2,0,2
COc1cc([N+](=O)[O-])cc(/C=N/NC(=O)c2cc(C)nc3ccccc23)c1O,17,-1,nt,-4,32*,0
Cc1ccc(N=C2NC(=O)CS2)cc1,5,6,0,-2,0,nt
Cc1cccc(C(=O)N(Cc2nc3ccccc3c(=O)[nH]2)C2CCCC2)c1,18,-1,nt,23,0,0
Cc1cc(=O)n2[nH]c(NCc3ccccc3F)nc2n1,7,-1,-1,-1,3,1
COc1ccc2cc(CCNC(=O)c3cccs3)c(=O)[nH]c2c1,-4,0,0,6,0,1
NC1=NC(c2cccnc2)n2c(nc3ccccc32)N1 (stereo not drawn),16,nt,nt,nt,nt,2
SMILES,DUSP3 inh,Vc quorum ag,Mtb BioA inh,Y pestis TopoI,PfHsp40 yeast,TcdB inh
COC(=O)C(Cc1ccccc1)NC(=O)CSc1nc(C)cc(=O)[nH]1 (stereo not drawn),-13,0,0,6,3,22*
Cn1cncc1C#Cc1ccc2cc(CCO)oc(=O)c2c1,nt,i,0,-6,67*,0
COc1cc(C=CC(=O)c2ccccc2)cc(OC)c1OC,nt,nt,nt,nt,nt,0
c1ccc(-c2csc(N3CCN(c4ccccn4)CC3)n2)cc1,4,0,-1,21,7,0
O=C(c1ccc(CNS(=O)(=O)c2ccccc2)cc1)N1CCN(c2ccccn2)CC1,3,0,1,24,0,nt
CCOC(=O)C1=NN(c2ccccc2)C(=O)C1,-11,i,nt,-8,113*,0
CCCNC(=O)N1CC2(CCN(CC3CCCCC3)CC2)c2c(n(C)c3cc(OC)ccc23)[C@H]1CO,nt,nt,nt,nt,nt,1
Cn1cc(S(=O)(=O)N2CCN(c3ccccc3F)CC2)c(=O)n(C)c1=O,53*,0,-3,-8,1,1
COc1ccc(N2C(=O)N[C@@H](Cc3ccccc3)C2=O)cc1OC,-29,2,-1,-1,0,-6
COc1cc2oc3ccc(C#Cc4ccccn4)cc3c(=O)c2cc1OC,nt,2,-1,4,-1,11*
O=C(N/N=C/c1ccccn1)c1cc(-c2ccc3ccccc3c2)n[nH]1,51*,0,nt,2,1,1
O=C(O)C1CC=CCC1C(=O)N1CCc2ccccc21 (stereo not drawn),4,6,-7,5,0,nt
CC1CCCN(Cc2c(C(=O)N3CCc4ccccc4C3)nc3ccc(Cl)cn23)C1 (stereo not drawn),-42,-5,0,38,55*,1
C#CCN(C[C@@H](CC(C)C)NC(=O)OC(C)(C)C)S(=O)(=O)c1ccc(Br)cc1F,nt,-1,0,53*,2,1
CCC(NC(=S)NCc1ccc(F)cc1)c1ccc(C(C)C)cc1 (stereo not drawn),6,-1,-1,30,472*,0
CCCCN(C(=O)NC(=O)Nc1ccccc1OCC)S(C)(=O)=O,35,38*,-2,-3,3,nt
Cc1cccc(N2CCN(C(=O)c3cc(COc4ccc(F)c(F)c4)on3)CC2)n1,51*,0,0,15,-1,2
Cn1cccc1CC(=O)N/N=C/C=C/c1ccccc1,-15,0,nt,7,-1,-2
c1ccc(CSc2nnc(-c3cccnc3)o2)cc1,4,0,nt,3,1,nt
O=C(Nc1ccc(Cl)cc1C(=O)c1ccccc1)c1ccco1,36,0,1,2,2,nt
C=CCOc1cccc(CNc2ccc3[nH]c(=O)[nH]c3c2)c1,7,7,0,-1,0,24*
CCOC(=O)c1cc(OC(=O)c2ccccc2)n(-c2ccccc2)n1,12,0,1,4,112*,nt
COc1ccc(CNC(=O)C(=O)NC2CC(C)(C)NC(C)(C)C2)cc1,28,i,nt,-6,1,2
CC(=O)Nc1nc(C)c(Oc2ccc(Cl)cc2Cl)c(=O)[nH]1,5,17*,0,1,-1,nt
Cc1cccc(-n2nnc(C(=O)Nc3ccc(F)cc3)c2N)c1,13,-1,0,12,4,nt
O=C(O)C1CCN(C(=O)CSc2nc3ccccc3c(=O)n2Cc2ccccc2)CC1,18,0,nt,15,1,-7
Cc1c(C(=O)N(Cc2ccco2)Cc2cccs2)oc2ccccc12,nt,-1,1,17,-1,-1
